The sample as a whole holds a higher share of hits than the screen did.
RE007 growth inh: qHTS Assay for Inhibitors of the HIV-1 protein Vpr | S. pombe RE007 Vpr strain, BacTiter-Glo ATP luminescence, 24 h | Potency, µM (titrated, usually from 92.2 µM), without a hit: at the highest dose activity change, negative = less growth, hits mostly inhibitors | 360,000 tested, 0.21% active; active = well fitted falling curve with a large enough effect; inconclusive = small, poorly fitted or top-dose-only effect; inactive = no such curve, though single readings can be large or run the other way; note: potency is the fitted concentration of half-maximal effect; % is set by controls: 0 for no effect and ±100 for the full control effect; nearly all actives have a fitted effect of over 50% in size
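Fission yeast strain RE007, carrying one chromosomally integrated HIV-1 vpr copy, was seeded at OD 0.01 in PMG+AL medium with 23 nL pinned compound. After 24 h at 30 °C and 99% humidity, viability was read by BacTiter-Glo luminescence.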
FBPA Giardia inh: qHTS Assay for Inhibitors of Fructose-1,6-bisphosphate Aldolase from Giardia Lamblia; A8B2U2; purified Giardia FBPA; Potency, µM (highest dose often 59.6 µM), without a hit: at the top dose activity, negative = inhibition, most hits filed as inhibitors; 290,000 tested, 0.71% active; note: potency is the fitted concentration of half-maximal effect; % is set by controls: 0 for no effect and ±100 for the full control effect; nearly all actives have a fitted effect of over 55% in size
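40 nM FBPA preincubated 10 min at RT with compound (up to 57.5 uM final), then substrate plus GAPDH/TPI/NAD/arsenate coupling and diaphorase/resazurin added. Fluorescence read after 20 min at RT, 525/598 nm.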
Shiga toxin inh: A qHTS for Small Molecule Inhibitors of Shiga Toxin | Vero cells, Shiga toxin protein synthesis inhibition reporter | inhibition, % at 38.7 µM | 290,000 tested, 9.2% active | AID 2315, 2010; in the data active = inhibition mostly above about 28%, no sharp cut-off; inactive = mostly below about 43%; note: 0% is about no effect
Cycloheximide cs: Cycloheximide Counterscreen for Small Molecule Inhibitors of Shiga Toxin. max response, %. 300,000 tested, 12% active. cell reporter, cycloheximide protein synthesis inhibition counterscreen. AID 2314, 2010; in the data active = max response mostly above about 13%, no sharp cut-off; inactive = mostly below about 14%; note: read at 38.3 µM for the half of the compounds with a filed dose; 0% is about no effect
LmPK inhibitor: qHTS Assay for Inhibitors of Leishmania Mexicana Pyruvate Kinase (LmPK). Q27686. purified LmPK, Kinase-Glo ATP luminescence, 1 h. Potency, µM (doses to about 57.5 µM), for inactives: at the top dose activity change, negative = inhibition, actives largely listed as inhibitors. 290,000 tested, 0.37% active. AID 1721, 2009; note: potency is the fitted concentration of half-maximal effect; % is set by controls: 0 for no effect and ±100 for the full control effect
Target sequence (Q27686 whole entry, looked up): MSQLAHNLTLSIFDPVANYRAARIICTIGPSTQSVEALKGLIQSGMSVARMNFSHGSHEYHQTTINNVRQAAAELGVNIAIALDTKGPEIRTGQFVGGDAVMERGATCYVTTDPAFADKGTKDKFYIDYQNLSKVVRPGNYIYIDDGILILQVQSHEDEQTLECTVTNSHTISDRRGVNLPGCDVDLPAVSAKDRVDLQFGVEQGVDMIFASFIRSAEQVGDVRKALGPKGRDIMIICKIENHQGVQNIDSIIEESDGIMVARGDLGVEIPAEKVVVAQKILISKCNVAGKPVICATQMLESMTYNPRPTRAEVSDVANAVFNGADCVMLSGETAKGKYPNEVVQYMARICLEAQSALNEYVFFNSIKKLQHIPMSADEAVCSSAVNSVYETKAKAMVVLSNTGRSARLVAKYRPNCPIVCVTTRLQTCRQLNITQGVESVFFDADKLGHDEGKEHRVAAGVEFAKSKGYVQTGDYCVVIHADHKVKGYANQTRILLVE
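Purified LmPK (0.1 nM) converted ADP (0.1 mM) to ATP with PEP (0.5 mM) in imidazole buffer pH 7.2 with KCl and MgCl2, 1 h at room temperature. ATP was read by Kinase-Glo luminescence; data normalized to uninhibited and no-enzyme controls.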
Tb PYK inh: qHTS of Trypanosoma Brucei Inhibitors; pyruvate kinase (Trypanosoma brucei), Q57TT1; TbPYK enzyme, Kinase-Glo Plus ATP luminescence, 45 min; Potency, µM (highest dose often 76.8 µM), without a hit: at the highest dose activity, negative = inhibition, usual class: inhibitors; 410,000 tested, 0.12% active; AID 624173, 2012; note: potency is the fitted concentration of half-maximal effect; % is set by controls: 0 for no effect and ±100 for the full control effect; nearly all actives have a fitted effect of over 50% in size
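Glycolytic pyruvate kinase of T. brucei was incubated with substrate, test compound and 130 uM ADP for 45 minutes at room temperature. Luminescent Kinase-Glo Plus signal was measured after 10 minutes.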
* marks the source's active call; other numbers are inactive results; ? = inconclusive; nt = no result shown; + = active, no number. Unless noted, calls come from the whole dose curve; as a rule, active = well fitted curve in the direction sought with a large enough effect; inconclusive = small, poorly fitted or top-dose-only effect, or another doubt; inactive = no such curve, though single readings can be large; an effect the other way counts as inactive or inconclusive.

SMILES	RE007 growth inh	FBPA Giardia inh	Shiga toxin inh	Cycloheximide cs	LmPK inhibitor	Tb PYK inh
COc1cccc(CNC(=O)CCC2CCCN(C(=O)Cc3ccccc3F)C2)c1 (configuration not stated)	-8%	2%	23	5	3%	-8%
CCOC(=O)C1=C(C)N(c2ccc(OC)cc2)C(=O)/C1=C\c1ccc(O)c(OCC)c1	-2%	?	23	1	32µM*	-25%
Cc1cc(C(=O)CN2C(=O)NC3(CCCCC3)C2=O)c(C)n1C	20%	-2%	45*	38*	-2%	1%
Cc1c2ccccc2nc2c(F)c(N(C)C)c(F)c(F)c12	-22%	-20%	23	28*	-4%	-16%
C=CCN1c2ccccc2C(=O)CS1(=O)=O	-4%	nt	nt	nt	nt	2%
O=C(CCOc1ccccc1)Nc1ccccc1[N+](=O)[O-]	-1%	-2%	54	27*	1%	9%
CC(=O)N1c2ccc(S(=O)(=O)NCC3CCC(C(=O)Nc4cc(C)ccc4C)CC3)cc2CC1C (configuration not stated)	nt	nt	nt	nt	nt	5%
Cc1ccc(S(=O)(=O)Cc2cc(F)c([N+](=O)[O-])cc2[N+](=O)[O-])cc1	?	-5%	46*	22*	3%	-2%
O=C(Nc1ccc2ccccc2c1)c1ccc(NS(=O)(=O)c2ccc(Br)s2)cc1	-4%	-2%	46*	36*	-1%	8%
O=C(/C=C/c1cccc(O)c1)c1cccnc1	-10%	-4%	19	11	-6%	-4%
O=C(Nc1ccccc1)c1ccccc1I	nt	-2%	42*	31*	nt	nt
O=C(COc1ccccc1)Nc1nc2cc3c(cc2s1)OCO3	-11%	nt	nt	nt	nt	2%
O=C(CCc1nnc2ccc(NCc3ccccc3)nn12)NC1CCCCC1	-14%	nt	7	2	-7%	-6%
CCCCCn1c(CCCNC(=O)c2cccc(C)c2)nc2ccccc21	nt	nt	nt	nt	nt	-1%
CCOC(=O)N/N=C/c1ccc(F)cc1	0%	-2%	70*	39*	-3%	-17%
O=C(NC1CCCCC1)c1cc(-c2ccco2)on1	0%	1%	143*	36*	-3%	-3%
CC(=C/c1ccccc1)/C=N/n1c(C)n[nH]c1=S	-1%	20%	47	30*	3%	2%
CC(=O)Nc1cc(C(=O)OCC(=O)c2ccccc2)ccc1C	15%	1%	+	35*	0%	0%
COc1ccc2cc3cc(C(=O)NCCCN4CCC(C)CC4)oc3nc2c1	-12%	nt	128*	43*	-4%	0%
O=C1CN(C(=O)COc2ccc(Cl)cc2Cl)C(c2ccccc2)c2cc(F)ccc2N1 (configuration not stated)	nt	nt	nt	nt	nt	1%
CCN(CC)c1ccc(/C=N/Nc2nc3ccccc3[nH]2)cc1	9%	?	110*	37*	2%	-2%
COc1cc(Br)cc(CNc2ccc(F)c([N+](=O)[O-])c2)c1O	-3%	-14%	-1	13	-1%	-3%
O=[N+]([O-])c1ccc(-c2cn(-c3ccc(Cl)cc3)cn2)cc1	-7%	nt	nt	nt	nt	-3%
CN(C)c1c2ccccc2nc2c(F)c(F)c(F)c(F)c12	-11%	-4%	57	33*	0%	1%
CC1CCCC1/C(=N/O)c1ccccc1 (configuration not stated)	10%	6%	-8	-3	-5%	-3%
SMILES	RE007 growth inh	FBPA Giardia inh	Shiga toxin inh	Cycloheximide cs	LmPK inhibitor	Tb PYK inh
Cc1cc(=O)oc2cc(OCC(=O)NC3CCCCC3)ccc12	6%	nt	6	22*	-7%	-3%
CCc1ccc(NC(=O)c2noc3c2CCCCC3)cc1	18%	3%	85*	23*	-1%	-6%
CC(C)N1C/C(=C/c2cccnc2)C(=O)/C(=C/c2cccnc2)C1	-21%	3%	28	21*	1%	1%
O=C(NC1=NC2CCCCC2N1)c1ccccc1 (configuration not stated)	2%	4%	97*	34*	-16%	-3%
Cc1ccc(OCCN2C(=O)c3ccccc3C2=O)c(C)c1	-2%	8%	-4	6	3%	-13%
COc1cc(C2Nc3ccccc3C(=O)N2c2ccccc2OC)ccc1O (configuration not stated)	-12%	0%	18	6	-2%	-9%
CC1CCCC(NC(=O)COC(=O)c2cccs2)C1C (configuration not stated)	8%	nt	nt	nt	nt	0%
COc1cccc(/C=C/C(=O)c2c(O)cc(C)oc2=O)c1O	-28%	-19%	97	23	4%	-5%
COc1ccc(/C(C)=N/NC(=O)CNC(=O)/C=C\c2ccccc2OC)c(OC)c1	5%	1%	31*	14*	0%	12%
Cc1ccc(NC(=O)c2cc(C(=O)c3cc(Cl)ccc3O)cn(-c3ccc(C)cc3)c2=O)cc1	nt	-5%	-8	-4	1%	-11%
COc1ccc(N=Cc2c[nH][nH]c2=O)cc1	-3%	0%	-8	-1	-7%	-7%
Cc1ccc(S(=O)(=O)c2c(O)cc(C)c(NS(=O)(=O)c3ccc(Cl)cc3)c2C)cc1	nt	nt	nt	nt	nt	1%
CN(CC(=O)Nc1ccc(F)cc1)C(=O)c1ccc2ccccc2n1	19%	nt	nt	nt	nt	0%
COc1cc2c(cc1OC)/C(=C/C(=O)c1ccc(OC)c([N+](=O)[O-])c1)NCC2	22%	-9%	19	11*	7%	-6%
COc1ccccc1N1CCN(c2ncnc3c2cnn3-c2ccc(C)cc2)CC1	nt	nt	nt	nt	nt	-1%
O=C(O)C(Oc1ccc2c(c1)oc(=O)c1ccccc12)c1ccccc1 (configuration not stated)	1%	24%	-12	-2	2%	3%
CS(=O)(=O)N1CCC[C@@]2(CCN(c3ccccc3)C2)C1	nt	-20%	nt	nt	nt	8%
CCc1nn(C(C)C(=O)NCc2ccc(Cl)cc2)c(=O)c2cc3occc3n12 (configuration not stated)	7%	8%	11	12*	1%	1%
Cc1ccc(-c2nc(C(=O)O)cs2)cc1	4%	7%	-4	21	2%	-1%
CC1=C(c2ccc(C)c(C)c2)S(=O)(=O)N=C1N1CCC(C(=O)NCCc2ccc(Cl)cc2)CC1	nt	nt	nt	nt	nt	4%
Cc1ccc(C(=O)NNC(=O)c2n[nH]c(=O)c3ccccc23)cc1C	3%	nt	nt	nt	nt	-6%
COc1ccc(-c2cccc(NS(=O)(=O)c3ccc(C)s3)c2)nn1	nt	nt	nt	nt	nt	-1%
CN(C)CCCN(C(=O)c1ccc2c(c1)OCCO2)c1nc2ccc(Cl)cc2s1	nt	nt	36	15*	-3%	nt
CC1CCN(S(=O)(=O)c2ccc3c(ccc(=O)n3CC(=O)Nc3ccc(C(C)C)cc3)c2)CC1	nt	nt	nt	nt	nt	-4%
c1ccc2c(c1)Cn1c-2nc2ccccc21	?	-15%	62*	32*	14µM*	?
